PubChem BioAssay (NCATS)
Values joined by “and” are separate entries in the source; they are usually repeats but may differ in a detail not shown here. Equal entries are not always repeated. Records with an inconclusive call do not appear. Active and inactive are the calls of the source. Unless noted, calls follow the shape of the dose curve; as a rule, active = well fitted curve in the direction sought with a large enough effect; inconclusive = small, poorly fitted or top-dose-only effect, or another doubt; inactive = no such curve, though single readings can be large; an effect the other way counts as inactive or inconclusive.

Key:
[1] = Cell Viability - Hek293 (AID 427;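 active = compounds whose dose-response curve shows a full or clear partial loss of cell viability, called from curve shape rather than a numeric limit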;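 also: potency is read from the fitted curve at half-maximal effect; cells exposed to compound for 40 hours at 37 °C before reading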); settings: qHTS
Summary of the method: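 qHTS, human embryonic kidney (adenovirus-transformed) cells; 40 hr cpd, 37 °C; CellTiter-Glo ATP luminescence. Norm: DMSO = 0, 100 uM tamoxifen = 100% inhibition. Hill-fit AC50.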

[2] = Cell Viability - SK-N-SH (AID 435; calls by dose curve;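 also: potency is read from the fitted curve at half-maximal effect; compound exposure lasted 40 h at 37 °C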); settings: SK-N-SH neuroblastoma cell viability qHTS
Summary of the method: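 Human neuroblastoma line, 40 h exposure at 37 °C, ATP quantified via luciferase luminescence; DMSO and 100 uM tamoxifen define 0 and 100% inhibition for AC50 fitting.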

[3] = Cell Viability - HUV-EC-C (AID 542); settings: HUV-EC-C endothelial cell viability, qHTS; series mostly up to 92.2 µM; also: % is scaled to controls: 0 for no effect and ±100 for the full control effect; nearly all actives have a fitted effect of over 35% in size
Summary of the method: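 HUV-EC-C normal human vascular endothelial cells, 1000 cells/well, pre-incubated 5 hr at 37 °C, then exposed to compounds for 40 hr at 37 °C in complete medium. Viability measured as intracellular ATP by CellTiter-Glo luminescence; AC50 from Hill fits.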

[4] = Cell Viability - SH-SY5Y (AID 544); settings: SH-SY5Y neuroblastoma cell viability; viability change, negative = cytotoxic: at 92.2 µM (top of the series);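 also: 0% = DMSO alone and -100% = 100 µM tamoxifen; nearly all actives have a fitted effect of over 55% in size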
Summary of the method: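 Human neuroblastoma SH-SY5Y cells (1500/well) in complete medium were exposed to compounds for 40 hr at 37 °C; intracellular ATP was then quantified by CellTiter-Glo luminescence after 20 min at room temperature. AC50 came from Hill-equation concentration-response fits.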

[5] = Cellular Toxicity (caspase-3) Renal Proximal Tubule (AID 667); settings: renal proximal tubule cells; series mostly up to 91.7 µM;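 also: cells exposed to compound for 16 hours at 37 °C before detection; 0% = DMSO basal and 100% = 10 µM staurosporine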
Summary of the method: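 Caspase-Glo 3/7 read-out, rat primary kidney proximal tubule cells. Compound exposure 16 h, 37 °C; detection after 1 h at RT. Activity scaled to DMSO and 10 uM staurosporine.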

[6] = MultiTox-Fluor Cytotoxicity Assay - LYMP1-002 - Dead Cells (AID 960); settings: LYMP1-002 lymphoblastoid cells, dead-cell protease fluorescence; series mostly up to 46.1 µM;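 also: 0% = DMSO and 100% = tetraoctylammonium bromide; nearly all actives have a fitted effect of over 60% in size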
Summary of the method: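 Human lymphoblastoid cells (LYMP1-002), 2500/well in complete medium, were exposed to compounds for 16 hr at 37 C. Dead-cell protease activity was read as bis-AAF-R110 fluorescence (Ex/Em 485/520), normalized to DMSO and 15 uM tetraoctylammonium bromide; AC50 from Hill fits.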

[7] = Cell Viability - LYMP2-004 (AID 966); settings: LYMP2-004 lymphoblastoid cell viability, qHTS; series mostly up to 92.2 µM;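 also: plate controls were DMSO only for no effect and tetraoctylammonium bromide control for full effect; nearly all actives have a fitted effect of over 65% in size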
Summary of the method: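 Human lymphoblastoid cells (2500/well) in complete medium were treated with compounds for 24 hr at 37 C, then intracellular ATP was measured by CellTiter-Glo luminescence. AC50 values came from Hill-equation fits of concentration-response data.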

[8] = Cell Viability - LYMP2-005 (AID 967); settings: LYMP2-005 lymphoblastoid cell viability; series mostly up to 92.2 µM;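 also: plate controls were DMSO only for no effect and 92 µM tetraoctylammonium bromide control for full effect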
Summary of the method: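 Luciferase-based ATP quantitation served as the viability measure in human lymphoblastoid LYMP2-005 cells exposed to test compounds for 24 h at 37 C in complete culture medium. Potency (AC50) was obtained by fitting concentration-response curves with the Hill equation.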

[9] = Cell Viability - LYMP2-012 (AID 982); settings: LYMP2-012 lymphoblastoid cell viability qHTS; series mostly up to 92.2 µM;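 also: cellular ATP by luciferase luminescence where a drop means cytotoxicity; cells exposed to compound for one day before reading; 0% = DMSO only and full loss = 92 µM tetraoctylammonium bromide; nearly all actives have a fitted effect of over 55% in size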
[10] = Cell Viability - LYMP2-018 (AID 985); settings: LYMP2-018 lymphoblastoid cells, viability (qHTS); series mostly up to 92.2 µM;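 also: compound exposure lasted 24 hr at 37 °C; plate controls were DMSO only for no effect and tetraoctylammonium bromide at 92 µM for full effect; nearly all actives have a fitted effect of over 50% in size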
Summary of the method: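 Human lymphoblastoid cells (2500/well) were pre-incubated 5 hr at 37 C, then exposed to compounds for 24 hr at 37 C in complete medium. Viability was read as intracellular ATP by CellTiter-Glo luminescence; AC50 values came from Hill-equation fits.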

[11] = Cell Viability - LYMP1-002 - Assay at 40 hr (AID 994); settings: LYMP1-002 lymphoblastoid cell viability; series mostly up to 92.2 µM;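 also: 0% = DMSO only and full inhibition = 92 µM tetraoctylammonium bromide; nearly all actives have a fitted effect of over 60% in size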
Summary of the method: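 Human lymphoblastoid cells, 2500/well in complete medium, were preincubated 5 hr at 37 C, then exposed to compounds for 40 hr at 37 C. Intracellular ATP was read by CellTiter-Glo luminescence after 30 min at room temperature; AC50 from Hill-equation fits.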

[12] = qHTS assay for small molecule agonists of retinoid X receptor alpha signaling (AID 588544; calls by dose curve;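 as to activation: 0% = DMSO basal wells and 100% = reference agonist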); settings: HEK293T RXRa-UAS-bla, beta-lactamase reporter, 18 h; 530 nm emission
[13] = target: Retinoic acid receptor RXR-alpha (Homo sapiens) (UniProt P19793); test: as above; settings: HEK293T RXRa-UAS-bla, beta-lactamase reporter, 18 h; series mostly up to 76.7 µM
Sequence of Retinoic acid receptor RXR-alpha (Homo sapiens) (P19793 whole entry, looked up): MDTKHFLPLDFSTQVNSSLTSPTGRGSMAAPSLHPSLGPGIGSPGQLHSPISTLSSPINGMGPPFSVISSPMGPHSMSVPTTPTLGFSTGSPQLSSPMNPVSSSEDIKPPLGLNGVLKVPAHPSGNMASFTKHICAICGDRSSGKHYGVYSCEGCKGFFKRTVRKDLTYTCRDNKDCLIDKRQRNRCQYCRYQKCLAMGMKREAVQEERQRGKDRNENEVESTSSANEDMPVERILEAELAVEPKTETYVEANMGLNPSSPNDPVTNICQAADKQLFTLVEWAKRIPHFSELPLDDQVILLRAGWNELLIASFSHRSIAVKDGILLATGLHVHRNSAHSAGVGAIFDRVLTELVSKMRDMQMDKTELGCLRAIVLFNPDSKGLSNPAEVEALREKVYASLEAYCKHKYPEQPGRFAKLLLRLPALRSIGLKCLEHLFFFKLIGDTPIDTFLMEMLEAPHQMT

[14] = qHTS assay for small molecule antagonists of retinoid X receptor alpha signaling (AID 588546; active = well fitted inhibition curve with a large enough effect in the signal ratio, with a control signal flat, not every such curve was filed as active; the % refers to the signal ratio;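 also: cells stimulated with 9-cis-retinoic acid as agonist; % is scaled to controls: 0 for no effect and ±100 for the full control effect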); settings: HEK293T RXRa-UAS-bla, beta-lactamase ratio, antagonist mode; measured here: W530 green channel, cytotoxicity proxy
Summary of the method: (§1)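 Beta-lactamase reporter inhibition, read as CCF4 fluorescence ratio (ex 405, em 460/530 nm) after 2 h at RT. HEK293T UAS-bla cells, 2500/well, were stimulated with 9-cis-RA at 500 or 100 nM final alongside test compound for 18 h at 37 C.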

[15] = target: Retinoic acid receptor RXR-alpha (Homo sapiens) (UniProt P19793); test: as above; settings: HEK293T RXRa-UAS-bla, beta-lactamase ratio, antagonist mode
Summary of the method: as §1

[16] = qHTS assay for environmental chemicals that activate the Aryl hydrocarbon Receptor (AhR) signaling pathway (AID 651777); settings: 1A2-DRE human hepatoma cells, luciferase, 24 h; activation: stronger effect = higher value; also: nearly all actives have a fitted effect of over 15% in size; also: potency is read from the fitted curve at half-maximal effect; as to activation: % of control where 0% means no effect
Summary of the method: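 Human hepatoma 1A2-DRE cells stably carrying a DRE/CYP1A2 promoter–luciferase reporter, 1,200 cells/well, exposed to compound 24 hr at 37 C. Luciferase read by One-Glo luminescence after 30 min at room temperature; increased signal marks AhR activation.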

[17] = qHTS assay for small molecule agonists of the antioxidant response element (ARE) signaling pathway measured by Nrf2-dependant transcriptional activity (AID 720636; active = well fitted curve in the direction sought with a large enough effect in the repeat runs; an effect the other way counts as inactive or inconclusive; also: % of control where 0% means no effect); settings: ARE-luc HepG2, Nrf2 luciferase reporter, 16 h; series mostly up to 92.4 µM
Summary of the method: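 ARE-luc HepG2 cells carrying an Nrf2-responsive luciferase reporter, in medium with 1% dialyzed FBS, exposed to compound for 16 hr at 37 C, 5% CO2. Luminescence read 30 min after ONE-Glo addition.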

[18] = Cell Viability - H-4-II-E (AID 543); settings: H-4-II-E rat hepatoma viability; series mostly up to 92.2 µM; also: % is scaled to controls: 0 for no effect and ±100 for the full control effect; nearly all actives have a fitted effect of over 35% in size
Summary of the method: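 Rat hepatoma H-4-II-E cells (1500/well) were plated, incubated 5 hr at 37 °C, then exposed to compounds for 40 hr at 37 °C. Cellular ATP was read by CellTiter-Glo luminescence; AC50 came from Hill-equation fits of concentration-response data.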

[19] = target: Cytochrome P450 3A4 (Homo sapiens) (UniProt P08684); test: qHTS Assay for Inhibitors and Substrates of Cytochrome P450 3A4 (AID 884); settings: recombinant CYP3A4, Luciferin-PPXE luminescence; series mostly up to 57.1 µM; also: nearly all actives have a fitted effect of over 50% in size; also: potency is read from the fitted curve at half-maximal effect
Sequence of Cytochrome P450 3A4 (Homo sapiens) (P08684 whole entry, looked up): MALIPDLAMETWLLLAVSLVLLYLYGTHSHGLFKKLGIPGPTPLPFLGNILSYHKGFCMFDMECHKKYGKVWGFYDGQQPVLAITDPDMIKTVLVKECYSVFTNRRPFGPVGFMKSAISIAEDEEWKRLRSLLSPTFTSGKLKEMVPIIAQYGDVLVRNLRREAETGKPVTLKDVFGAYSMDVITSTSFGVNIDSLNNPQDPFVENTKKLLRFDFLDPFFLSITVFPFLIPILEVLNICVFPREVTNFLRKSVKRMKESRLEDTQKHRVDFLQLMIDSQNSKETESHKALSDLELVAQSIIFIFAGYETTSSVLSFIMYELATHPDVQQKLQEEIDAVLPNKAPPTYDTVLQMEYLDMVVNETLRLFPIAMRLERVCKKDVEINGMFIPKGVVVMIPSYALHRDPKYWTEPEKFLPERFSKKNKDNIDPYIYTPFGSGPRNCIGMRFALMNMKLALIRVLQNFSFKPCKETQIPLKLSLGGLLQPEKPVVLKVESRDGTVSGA
Summary of the method: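 20 nM human CYP3A4 with 25 uM Luciferin-PPXE (at KM) in 200 mM KPO4, preincubated 10 min with compound; NADPH regeneration started a 60 min RT reaction. Luciferin detected by luminescence, normalized to 57 uM ketoconazole as full inhibition.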

[20] = target: Tumor necrosis factor (Homo sapiens) (UniProt P01375); test: qHTS assay to identify small molecules that stimulate Tumor Necrosis Factor-alpha (TNF-alpha) secretion (AID 651757; active = well fitted curve in the direction sought with a large enough effect in the signal ratio; the % refers to the signal ratio; also: 0% is about no effect); settings: Human cells, HTRF 665/615 ratio; series mostly up to 92.2 µM
Sequence of Tumor necrosis factor (Homo sapiens) (P01375 whole entry, looked up): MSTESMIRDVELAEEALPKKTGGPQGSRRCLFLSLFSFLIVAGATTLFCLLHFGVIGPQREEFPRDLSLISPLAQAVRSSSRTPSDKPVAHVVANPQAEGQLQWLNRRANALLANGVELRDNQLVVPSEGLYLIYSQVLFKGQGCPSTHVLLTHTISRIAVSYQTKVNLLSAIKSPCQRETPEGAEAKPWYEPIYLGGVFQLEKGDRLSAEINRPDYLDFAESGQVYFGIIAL
Summary of the method: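 THP-1 cells were exposed to compounds for 17 hrs at 37 C, after which secreted TNF-alpha was measured by homogeneous HTRF (TR-FRET) using cryptate- and XL665-labeled anti-TNF-alpha antibodies, read after 3 hr at room temperature.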

Nc1ccc(-c2ccc(N)cc2)cc1
-2.33%: max response [14]
inactive: Potency [1] > 92 µM | Potency [2] > 92 µM | Potency [3] | Potency [4] | outcome [5] | Potency [6] | Potency [7] | Potency [8] | Potency [9] | Potency [10] | Potency [11] | outcome [13] | max response [15] 0.312% | activation [16] 11.6% | Potency [17]
-10.1%: max response [12]

CN(C)N=O
-8.99%: max response [12]
1.95%: max response [14]
inactive: Potency [1] > 92 µM | Potency [2] > 92 µM | Potency [3] | Potency [18] | Potency [4] | outcome [5] | Potency [19] | Potency [6] | Potency [7] | Potency [9] | Potency [10] | Potency [11] | outcome [13] | max response [15] -0.776% | outcome [20] | activation [16] 0.336% | Potency [17]

O=c1ccc(=O)[nH][nH]1
inactive: Potency [1] > 92 µM | Potency [2] > 92 µM | Potency [3] | Potency [18] | Potency [4] | Potency [19] | Potency [6] | Potency [7] | Potency [8] | Potency [9] | Potency [10] | Potency [11] | outcome [13] | max response [15] -4.77% and 2.87% | outcome [20] | activation [16] 0.524% and -2.54% | Potency [17]
-4.32% and 8.97%: max response [14]
-8.67% and -14.6%: max response [12]

Clc1cc(Cl)c(Cl)c(Cl)c1
inactive: Potency [1] > 92 µM | Potency [2] > 92 µM | Potency [3] | Potency [18] | Potency [4] | outcome [5] | Potency [19] | Potency [6] | Potency [7] | Potency [8] | Potency [9] | Potency [10] | Potency [11] | outcome [13] | max response [15] 14.2% | outcome [20] | activation [16] 0.248% | Potency [17]
0.707%: max response [12]
-0.278%: max response [14]

c1ccc2c(c1)CCNC2
-9.85%: max response [12]
inactive: Potency [1] > 92 µM | Potency [2] > 92 µM | Potency [3] | Potency [18] | Potency [4] | outcome [5] | Potency [19] | Potency [6] | Potency [7] | Potency [8] | Potency [9] | Potency [10] | Potency [11] | outcome [13] | max response [15] 19.2% | outcome [20] | activation [16] -1.3% | Potency [17]
-4.26%: max response [14]

CC(C)(C)c1ccccc1O
-1.25% and -13.7%: max response [12]
inactive: Potency [1] > 92 µM | Potency [2] > 92 µM | Potency [3] | Potency [18] | Potency [4] | Potency [19] | Potency [6] | Potency [7] | Potency [8] | Potency [9] | Potency [10] | Potency [11] | outcome [13] | max response [15] 2.54% and -7.07% | outcome [20] | activation [16] 1.34% and -1.14% | Potency [17]
-15.4% and -14.5%: max response [14]

CN(C)C(=O)Nc1cccc(C(F)(F)F)c1
inactive: Potency [1] > 92 µM | Potency [2] > 92 µM | Potency [3] | Potency [18] | Potency [4] | outcome [5] | Potency [19] | Potency [6] | Potency [7] | Potency [8] | Potency [9] | Potency [10] | Potency [11] | outcome [13] | max response [15] 1.67% and -16% | outcome [20] | activation [16] -0.624% and 0.852% | Potency [17]
-22.3% and -23.1%: max response [12]
-7% and -2.56%: max response [14]

O=C(Cc1ccccc1)OCc1ccccc1
10.7%: max response [12]
8.24%: max response [14]
inactive: Potency [1] > 92 µM | Potency [2] > 92 µM | Potency [3] | Potency [18] | Potency [4] | outcome [5] | Potency [19] | Potency [6] | Potency [7] | Potency [8] | Potency [9] | Potency [10] | Potency [11] | outcome [13] | max response [15] -5.19% | outcome [20] | Potency [17]

ClC(Br)Br
-3.88%: max response [12]
-8.78%: max response [14]
inactive: Potency [1] > 92 µM | Potency [2] > 92 µM | Potency [3] | Potency [18] | Potency [4] | outcome [5] | Potency [19] | Potency [6] | Potency [7] | Potency [8] | Potency [9] | Potency [10] | Potency [11] | outcome [13] | max response [15] 0.0478% | outcome [20] | activation [16] 0.329% | Potency [17]

c1ccc(NNc2ccccc2)cc1
-6.25% and -9.7%: max response [12]
-8.78% and -5.97%: max response [14]
inactive: Potency [1] > 92 µM | Potency [2] > 92 µM | Potency [3] | Potency [18] | Potency [4] | Potency [19] | Potency [6] | Potency [8] | Potency [9] | Potency [10] | Potency [11] | outcome [13] | max response [15] 1.29% and 6.1% | outcome [20] | Potency [17]

O=C(O)CCl
inactive: Potency [1] > 92 µM | Potency [2] > 92 µM | Potency [3] | Potency [18] | Potency [4] | outcome [5] | Potency [19] | Potency [6] | Potency [7] | Potency [8] | Potency [9] | Potency [10] | Potency [11] | outcome [13] | max response [15] -2.41% | outcome [20] | Potency [17]
-10.2%: max response [12]
1.14%: max response [14]

Cc1ccc2c(c1N)C(=O)c1ccccc1C2=O
-0.33% and -4.6%: max response [14]
inactive: Potency [1] > 92 µM | Potency [2] > 92 µM | Potency [4] | outcome [5] | Potency [7] | Potency [8] | Potency [9] | Potency [10] | Potency [11] | outcome [13] | max response [15] 9.57% and -23.7%
-11.3% and 17.2%: max response [12]
active: Potency [19] 5.01 µM | Potency [16] 28.2 µM

O=NN1CCCCC1
inactive: Potency [1] > 92 µM | Potency [2] > 92 µM | Potency [3] | Potency [18] | Potency [4] | outcome [5] | Potency [19] | Potency [6] | Potency [7] | Potency [8] | Potency [9] | Potency [10] | Potency [11] | outcome [13] | max response [15] 14.4% | outcome [20] | activation [16] 1.05% | Potency [17]
5.16%: max response [12]
-1.5%: max response [14]
